Experimental data published in PubChem BioAssay (NCI).
About 79,000 compounds went through this panel and 15% of them were active in at least one assay; those are over-represented in the sample as a whole. Values without a mark were called inactive. Active and inactive are the calls of the source. Rule as the data show it: active = growth inhibition above about 70%; inactive = the rest.

Experiment: NCI Yeast Anticancer Drug Screen. Data for the rad18 strain (AID 177)
Details: S. cerevisiae rad18 mutant growth inhibition, stronger effect = higher value
Experimental: Growth inhibition of yeast strains with defined genetic alterations is measured as a screen for potential anti-cancer activity. Selected strains with alterations in DNA damage repair or cell cycle control were exposed to compounds and growth inhibition was measured relative to vehicle treated controls. The strain used in this assay is rad18

| Compound | growth inhibition (at 1.2 µM) [%] | growth inhibition (at 3.7 µM) [%] | growth inhibition (at 11.0 µM) | growth inhibition (at 33.0 µM) | growth inhibition (at 100.0 µM) |
| --- | --- | --- | --- | --- | --- |
| O=C1C(=O)c2ccccc2C(O)=C1C(C1=C(O)c2ccccc2C(=O)C1=O)c1ccc(Cl)cc1 | 23 | 38 | 70% (active) | 64% | 49% |
| CC(C)(C)N=C(NO)c1ccccc1 | 1 | -1 | 38% | 38% | 82% (active) |
| O=[N+]([O-])/C=C/c1cc(Cl)c(/C=C/[N+](=O)[O-])cc1Cl | 19 | 51 | 78% (active) | 95% (active) | 89% (active) |
| CN(C)Cc1cc(N=Nc2ccc(Cl)cc2)ccc1OC(=O)c1ccccc1 | 1 | 1 | -16% | 17% | 58% |
| CCN(CC)CCN(C)CCc1ccc(Br)cc1 | 11 | 32 | 54% | 66% | 91% (active) |
| CC(=O)OCC1OC2OC(=O)NC2C(OC(C)=O)C1OC(C)=O (stereo not given) | -3 | -1 | 0% | -3% | -2% |
| Brc1ccccc1-c1ncc(-c2ccccc2)o1 | -7 | 0 | 51% | 75% (active) | 78% (active) |
| Cc1c2ccnc(C(=O)NCCN(C)C)c2cc2c3cc(O)ccc3n(C)c12 | -5 | -4 | -1% | 3% | 15% |
